Screening data as filed in PubChem.
D1 PAM = potentiators of human D1 dopamine receptor; 0.036% of 360,000 active; P21728; HEK293 TREx D1 cells, calcium flux, dopamine EC20 potentiation; AID 504651; potentiation, % at 10 µM; in the data active means potentiation above about 30%
Target sequence (P21728 whole entry, looked up): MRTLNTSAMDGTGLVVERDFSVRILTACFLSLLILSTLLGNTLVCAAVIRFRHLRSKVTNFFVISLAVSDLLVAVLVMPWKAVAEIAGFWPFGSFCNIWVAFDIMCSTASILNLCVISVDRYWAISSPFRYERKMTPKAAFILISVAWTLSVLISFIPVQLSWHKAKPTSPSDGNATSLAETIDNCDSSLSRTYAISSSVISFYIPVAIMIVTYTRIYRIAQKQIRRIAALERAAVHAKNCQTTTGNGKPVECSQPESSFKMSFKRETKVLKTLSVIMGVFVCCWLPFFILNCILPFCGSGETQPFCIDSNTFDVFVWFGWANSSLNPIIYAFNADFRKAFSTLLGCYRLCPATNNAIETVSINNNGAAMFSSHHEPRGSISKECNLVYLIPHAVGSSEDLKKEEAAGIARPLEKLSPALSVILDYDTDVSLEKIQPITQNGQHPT
D1 antag = antagonists of human D1 dopamine receptor; AID 504652; activity change, negative = inhibition, % at 10 µM; HEK293 TREx D1 cells, calcium flux, dopamine EC80; active compounds read low; 3.2% of 360,000 active; in the data active means activity change below about -30%
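Inducible Hek293 Trex D1 cells (tetracycline, overnight, 30 C). Calcium dye 30–90 min RT. Antagonist mode: EC80 dopamine added after 180 s compound read.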
DRD3 antagonist = blocks the human D3 dopamine receptor; P35462; max response, negative = inhibition, %; AID 652054; D3R cells, DiscoveRx beta-arrestin luminescence, antagonist mode; active compounds read low; 2.5% of 360,000 active; in the data active means max response below about -50%; inconclusive means no clear call, values can overlap the other calls
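Cells plated overnight at 1500 cells/well, then exposed to library compounds with dopamine controls for 90 minutes at 37 degrees C. DiscoveRx reagent added for 30–60 minutes at room temperature; luminescence read, quantitative HTS format.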
D1 ag = human D1 receptor agonism. P21728. HEK293 T-REx D1 cells, calcium flux, agonist mode. activation, % at 2 µM. 1% of 360,000 active. AID 504660; in the data active means activation above about 30%
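Inducible HEK293 T-REx D1 cells, force-coupled to calcium signalling, were plated at 4000 cells/well with tetracycline and held overnight at 30 C. After no-wash calcium dye loading, compound-evoked calcium rise over 180 s flagged agonists.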
DRD3 agonist = activates the human D3 dopamine receptor; P35462; 0.58% of 410,000 active; max activation, %; D3R DiscoveRx beta-arrestin cells, luminescence, 90 min; in the data active means max activation above about 30%
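Cells at 1500/well, incubated overnight, then treated with pinned compounds (dopamine as control) for 90 min at 37 degrees C. DiscoveRx reagent added for 30 - 60 minutes at room temperature; luminescence read.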
Large screens that a line does not name were inactive. The list is not random: actives were taken first. Their share in the collection is about 6%.

Nc1nc(-c2ccc(Oc3ccccc3)cc2)cs1	none
CCOc1ccc(C(=O)N2CCC(c3nnc(-c4ccccc4OC)o3)CC2)cc1	none (no result: DRD3 antagonist)
CCOC(=O)c1sc(Nc2ccc(OCC)cc2)nc1C	none
COCCNc1nc(NCCOc2ccccc2Cl)c2sc(-c3ccccc3)cc2n1	DRD3 agonist 58 (no result: D1 PAM, D1 antag, D1 ag)
CCOC(=O)C1=C(CC)OC(N)=C(C#N)C1c1ccc(OC)c(OC)c1OC (stereo not drawn)	D1 antag -32
O=C(C1=C(O)C(=O)N(CCN2CCOCC2)C1c1ccc([N+](=O)[O-])cc1)c1cccs1 (stereo not drawn)	D1 antag -75
COc1cc2c(cc1OC)CN(CC(=O)Nc1ccc3c(c1)OCO3)CC2	none
O=C(Cn1cnc2c(nnn2-c2ccccc2)c1=O)N1CCOCC1	none
Cc1c(-c2ccccc2)nc2ccccc2c1C(=O)Oc1ccc([N+](=O)[O-])cc1	D1 antag -33
CCOc1ccc(NC(=O)/C(C#N)=C\c2ccc(-c3ccc(Cl)cc3)o2)cc1	none (no result: DRD3 antagonist)
COc1cc(OC)c(N(C)C(=O)Nc2cn(CC(C)C)c(=O)c3ccccc23)cc1Cl	none (no result: DRD3 antagonist)
COc1ccc(CCNC(=O)C2(C)CCC(=O)N2Cc2ccc(F)cc2Cl)cc1OC (stereo not drawn)	D1 antag -33
CCCCOc1ccc(CNC(=O)c2cccc(NC(=O)N3CCSc4ncccc43)c2)cc1	none (no result: DRD3 antagonist)
COc1ccc2[nH]c3c4c(ccc3c2c1)C(=O)C=CC4=O	DRD3 antagonist -105
C[C@@H]1CN([C@@H](C)CO)C(=O)c2cc(C#CCN(C)C)cnc2O[C@H]1CN(C)Cc1ccc2c(c1)OCO2	none (no result: D1 PAM, D1 antag, D1 ag)
O=C(c1ccc(Cl)cc1)[C@@H]1[C@@H]2C(=O)N(c3ccc(Cl)cc3)C(=O)[C@@H]2C2c3ccccc3C=NN21 (stereo partly drawn)	D1 antag -35
CCNc1ccccc1CP(=O)(c1ccccc1)c1ccccc1O (stereo not drawn)	D1 ag 35
COC(=O)[C@H](CCSC)NC(=O)Cn1cc(C)c(=O)[nH]c1=O	none (no result: D1 PAM, D1 antag, D1 ag)
COc1ccc(C2C=C(c3ccc(C)c(C)c3)Nc3ncnn32)c(OC)c1OC (stereo not drawn)	DRD3 antagonist -68
Cc1ccc(C)c(C(=O)C(C)Sc2nc3nn(-c4ccccc4)c(=O)c-3c3n2CCCCC3)c1 (stereo not drawn)	D1 antag -35.9
CN(C)c1ncc(CN2CCC(C(=O)Nc3ccc(-n4cccn4)cc3)CC2)s1	none
O=C1NCCCC1C(=O)N/N=C/c1cc([N+](=O)[O-])ccc1O (stereo not drawn)	none
COc1ccc(-c2cc3nc(C)c(CCC(=O)NC4CCCCC4)c(C)n3n2)c(OC)c1	none (no result: DRD3 antagonist)
CCOc1cc(C2C(C(=O)c3ccccc3)=C(C(=O)OC)Nc3nnnn32)ccc1O (stereo not drawn)	DRD3 antagonist -55
Cc1c(OCC(=O)N[C@@H](Cc2ccccc2)C(=O)O)ccc2c3c(c(=O)oc12)CCC3	none
O=C(/C=C/c1cccc([N+](=O)[O-])c1)Nc1cccc(NC(=O)c2ccco2)c1	none
Cc1cccc(N(C)C(=O)c2cc(S(=O)(=O)N3CCc4ccccc43)cn2C)c1	none
CN1CCN(NC(=O)CN2C(=O)/C(=C/c3ccccc3Cl)SC2=S)CC1	DRD3 antagonist -64.5
COc1ccc(C(NC(=O)c2cccc(F)c2)c2ccccc2)cc1 (stereo not drawn)	D1 antag -31.1
CCOc1cc(/C=C2\CN(C)C/C(=C\c3ccc(O)c(OCC)c3)C2=O)ccc1O	DRD3 antagonist -52
COc1ccccc1NC(=O)Nc1cc(NC(=O)Nc2ccccc2OC)c(C)nc1C	D1 antag -93
O=C(Oc1c(-c2ccccc2)c(=O)n2c3c(cccc13)CC2)c1ccco1	DRD3 agonist 49.1
O=c1c2sc3ccccc3c2n(Cc2cccc(F)c2)c(=O)n1CCc1ccccc1	none (no result: DRD3 antagonist)
O=C(C1=C[C@@H](c2csc3ccccc23)C[C@@H](OCc2ccc(CO)cc2)O1)N1CCN(Cc2ccc3c(c2)OCO3)CC1	DRD3 antagonist inconclusive
Cc1c(C(=O)NC2CC(=O)N(c3ccc4c(c3)OCCO4)C2)cccc1[N+](=O)[O-] (stereo not drawn)	none
COc1ccc(C)cc1Nc1nc(N)c2ccccc2n1	D1 antag -36
CCOC(=O)COc1ccccc1/C=C\[N+](=O)[O-]	D1 antag -86, DRD3 antagonist -103
COc1ccc(-c2nc3cc(NC(=O)COc4ccccc4C)ccc3o2)cc1	D1 antag -54 (no result: DRD3 antagonist)
Cc1cccc(N2CCN(C(=O)c3cc4ccc5cccnc5c4[nH]3)CC2C)c1 (stereo not drawn)	none (no result: DRD3 antagonist)
COc1ccc(-c2c[n+](CC(=O)c3ccccc3)c3n2CCCCC3)cc1	DRD3 antagonist -61
C#CCSc1nnc(CSc2nc3ccccc3s2)n1-c1ccccc1	D1 antag -30
COc1ccc(S(=O)(=O)N(CC(=O)O)c2ccc(C)cc2)cc1	D1 antag -49.7
